The source made the active and inactive calls.

The test system of assay [1] is XIP peptide (Xip251-270) binding. The experiment in a line: small-molecule binders of XIP peptide, primary screen, biochemical, small-molecule microarray, fluorescence 635/667 nm, 0.1 µg/mL protein (AID 1182). The following applies: fluorescent protein binding, 635 nm, higher = more signal, called active from +8 up or from −8 down.
In the next assay the test system is XIP peptide (Xip251-270). The experiment in a line: small-molecule binders of XIP peptide, primary screen, biochemical, small-molecule microarray, fluorescence 635/667 nm, 0.5 µg/mL protein (AID 1183). Particulars: small-molecule microarray binding, fluorescence 635 nm; higher = more signal.
Assay [2] can be described thus: Plasmodium falciparum growth inhibition, primary screen, strain 3D7, DAPI fluorescence, 100 nL (AID 1184).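 Note: parasites grown inside human red blood cells in medium with human serum.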 The following applies: P. falciparum 3D7 growth, 3 d, higher = more signal.
The target in assay [3] is Homeobox protein Hox-A13 (Mus musculus) (UniProt Q62424). The experiment in a line: inhibitors of HoxA13-DNA binding, primary screen, biochemical, fluorescence polarization, labeled oligonucleotide (AID 1185). The following applies: 15 min, higher = more signal, called active from +8 up or from −8 down. (In fluorescence polarisation assays a small probe gives low polarisation when free and higher when bound to something large.)
Chain of Homeobox protein Hox-A13 (Mus musculus) (Q62424 whole entry, looked up): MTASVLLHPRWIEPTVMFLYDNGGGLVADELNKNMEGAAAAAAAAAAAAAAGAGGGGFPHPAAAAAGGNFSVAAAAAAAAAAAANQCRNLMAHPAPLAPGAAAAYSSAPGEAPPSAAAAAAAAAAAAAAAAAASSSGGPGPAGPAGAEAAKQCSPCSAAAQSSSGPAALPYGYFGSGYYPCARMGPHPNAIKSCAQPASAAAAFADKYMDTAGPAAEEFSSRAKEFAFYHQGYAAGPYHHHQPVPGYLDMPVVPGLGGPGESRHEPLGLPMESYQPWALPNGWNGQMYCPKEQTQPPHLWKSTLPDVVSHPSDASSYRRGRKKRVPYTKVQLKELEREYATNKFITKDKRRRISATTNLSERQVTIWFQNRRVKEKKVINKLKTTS

For the molecule `CO[C@@H]1COC(=O)CC=C[C@@H](C)[C@@H]2C=C[C@H](O)[C@@H](COC(=O)[C@H](C)NC(=O)CC=C[C@H]1C)O2`, the composite z-score was 0.78 (inactive) in assay [1] and 0.437 with XIP peptide (Xip251-270). The z-score is -0.117 in assay [2] and -3.61 (inactive) in assay [3].
Regarding `COc1cccc([C@@H]2Oc3ccc(Br)cc3C(=O)[C@H]2O)c1`, the composite z-score was 2.46 (inactive) in assay [1] and 0.181 in the assay on XIP peptide (Xip251-270). Besides, the results for the z-score in assay [2] and in assay [3] were 0.988 and -1.54 (inactive), respectively.
On to `CCCNC(=O)OC[C@H]1O[C@H](CCON=C2[C@H]3CCn4c(=O)n(-c5ccccc5)c(=O)n4[C@H]3[C@H](O)[C@@H]3O[C@H]23)C=C[C@@H]1Oc1ccc(OC)cc1`, for which the composite z-score in assay [1] was 0.118 (inactive); in the assay with XIP peptide (Xip251-270), 0.592. Also, the z-score in assay [2] was -1.01; in assay [3] it was -6.53 (inactive).
Take `O=C(NN=C1C[C@@H](O)[C@@H](O)[C@@H]2[C@@H]3C(=O)N(c4cccc(Oc5ccccc5)c4)C(=O)[C@@H]3CC[C@H]12)OCc1ccccc1`: the values for the composite z-score (in assay [1]; in the assay with XIP peptide (Xip251-270)) were -0.132 (inactive) and 0.0323, respectively. The z-score was -1.43 in assay [2] and -3.8 (inactive) in assay [3].
On the same counts, the results for `CO[C@H]1COC(=O)[C@@H]2CCCN2C(=O)[C@@H](C)COC(=O)CC=C[C@@H]1C` are -0.0014 (inactive), 0.371, 1.2 and -0.54 (inactive).
With `CCN1C(=O)[C@H]2[C@H]3[C@H](O)[C@H](O)CC(=NOCc4ccccc4)[C@@H]3CC[C@H]2C1=O`, the composite z-score in assay [1] is -0.161 (inactive); in the assay on XIP peptide (Xip251-270) it was 0.465. In addition, the z-score was -0.165 in assay [2] and 0.697 (inactive) in assay [3].
On to `Cc1cc(C)c(-c2cc([C@H](C)ON=C3[C@H]4CCn5c(=O)n(-c6ccccc6)c(=O)n5[C@H]4[C@H](O)[C@@H]4O[C@H]34)on2)c(C)c1`, for which the composite z-score was 2.08 (inactive) in assay [1] and 0.0933 with XIP peptide (Xip251-270). Besides, the z-score is 0.173 in assay [2] and -4.69 (inactive) in assay [3].
On the same counts, the results for `COC(=O)CC=C[C@H](C)[C@@H](OCc1ccccc1Br)C(C)C` are 0.864 (inactive), -0.039, -0.0811 and -0.388 (inactive).
For `O=C1CCCC=C1C(O)CCOCc1ccccc1` (configuration not stated), the composite z-score in assay [1] is -0.294 (inactive); in the assay with XIP peptide (Xip251-270), 0.0941. The values for the z-score in assay [2] and in assay [3] were -0.929 and -0.861 (inactive), respectively.
With `O=C1[C@H]2[C@H]3[C@H](O)[C@H](O)CC(=NOCc4ccccc4)[C@H]3CC[C@H]2C(=O)N1c1cccc(Oc2ccccc2)c1`, the composite z-score was 0.297 (inactive) in assay [1] and 0.723 in the assay on XIP peptide (Xip251-270). Besides, the figures for the z-score in assay [2] and in assay [3] were -0.835 and -1.3 (inactive), respectively.
The matching figures for `COC(=O)[C@H](C)NC(=O)CCC1CC(OC(=O)NCCc2ccc(F)cc2)CC2(CCCC(COC(=O)NCC(c3ccccc3)c3ccccc3)O2)O1` (some centres not stated): 0.477 (inactive), 0.577, -1.32 and -4.47 (inactive).
As for `CCOC(=O)CCN1C(=O)[C@H]2[C@H]3[C@H](O)C=CC(=O)[C@@H]3CC[C@H]2C1=O`, the composite z-score in assay [1] is 0.58 (inactive); in the assay with XIP peptide (Xip251-270) it was 0.0156. For the same molecule, the z-score in assay [2] is -0.0439; in assay [3] it was -0.525 (inactive).
For the molecule `Cc1cc2c(nc1C)CCCN2CC(C)ON=C1[C@H]2CCn3c(=O)n(-c4ccccc4)c(=O)n3[C@H]2[C@H](O)[C@@H]2O[C@H]12` (some centres not stated), the composite z-score in assay [1] was 0.117 (inactive); in the assay on XIP peptide (Xip251-270) it was 0.32. In addition, the z-score in assay [2] was 0.0318; in assay [3], -8.15 (active).
On to `CCOC(=O)[C@H](Cc1ccccc1)NC(=O)CCC1CC(OC(=O)NCCc2ccc(F)cc2)CC2(CCCC(COC(=O)NCC(c3ccccc3)c3ccccc3)O2)O1` (some centres not stated), for which the composite z-score in assay [1] is -0.295 (inactive); in the assay with XIP peptide (Xip251-270) it was 0.651. Moreover, the z-score in assay [2] was -1.39; in assay [3], -4.95 (inactive).
Take `CC(=O)OC[C@H]1O[C@@H](ON=C(C)CCN2CCc3nc(-c4ccccc4)c(-c4ccccc4)cc3C2)[C@H](OC(C)=O)[C@@H](OC(C)=O)[C@@H]1OC(C)=O`: the values for the composite z-score (in assay [1]; with XIP peptide (Xip251-270)) were 0.0113 (inactive) and 0.71, respectively. Moreover, the z-score is -1.08 in assay [2] and -5.05 (inactive) in assay [3].
For the molecule `CO[C@@H]1COC(=O)CC=C[C@@H](C)[C@@H]2C=C[C@H](O)[C@@H](COC(=O)CCC[C@H]1C)O2`, the composite z-score in assay [1] was 0.0426 (inactive); in the assay on XIP peptide (Xip251-270), 0.152. Further, the z-score was 0.149 in assay [2] and -0.262 (inactive) in assay [3].
In the case of `COc1ccc(O[C@H]2C=C[C@@H](c3ccccc3)O[C@@H]2COC(=O)CCC(C)=NO[C@H](C)c2cn([C@@H]3COC[C@H]3O)nn2)cc1`, the values for the composite z-score (in assay [1]; in the assay on XIP peptide (Xip251-270)) were 0.0628 (inactive) and 0.596, respectively. Further, the values for the z-score in assay [2] and in assay [3] were -1.52 and -6.96 (inactive), respectively.
On the same counts, the results for `CC[C@@H](c1ccccc1)n1c(=O)n2n(c1=O)[C@H]1[C@H](O)[C@@H]3O[C@@H]3C(=NOCC(C)C)[C@H]1CC2` are -0.242 (inactive), 0.68, -0.265 and -2.28 (inactive).
On to `O=C1C[C@@H](O)[C@@H](O)[C@@H]2[C@@H]3C(=O)N(Cc4ccc5c(c4)OCO5)C(=O)[C@@H]3CC[C@@H]12`, for which the values for the composite z-score (in assay [1]; with XIP peptide (Xip251-270)) were 0.0648 (inactive) and 0.353, respectively. Besides, the z-score in assay [2] is -0.522; in assay [3], -0.682 (inactive).
Turning to `COC(=O)[C@H](C)NC(=O)CCC1CC(OC(=O)NCc2cccc3ccccc23)CC2(CCCC(COC(=O)NCC3CCCCC3)O2)O1` (some centres not stated), the composite z-score in assay [1] was 0.0034 (inactive); with XIP peptide (Xip251-270), 0.689. For the same molecule, the figures for the z-score in assay [2] and in assay [3] were -1.96 and -2.34 (inactive), respectively.
Regarding `CC(CCC(=O)OC[C@H]1O[C@H](C#Cc2ccccc2)C=C[C@@H]1Oc1ccc(C)cc1)=NOC[C@@H](O)[C@H]1O[C@@H]2OC(C)(C)O[C@@H]2[C@H]1O`, the values for the composite z-score (in assay [1]; in the assay with XIP peptide (Xip251-270)) were 0.0901 (inactive) and -0.823, respectively. For the same molecule, the z-score in assay [2] was -0.521; in assay [3], -2.3 (inactive).
Take `COC(=O)[C@@H]1CC[C@H](C)[C@@H](c2ccc(C)cc2)N1C(=O)c1ccc(C=NOC[C@@H](O)COCc2ccco2)cc1`: the composite z-score in assay [1] is -0.484 (inactive); in the assay with XIP peptide (Xip251-270), -1.03. In addition, the z-score was -2.31 in assay [2] and -6.19 (inactive) in assay [3].
The matching figures for `C[C@@H]1C=CCC(=O)OC[C@H](C)C(=O)N[C@@H](C)C(=O)OC1`: 0.0195 (inactive), -0.059, -0.207 and 0.442 (inactive).

These data come from PubChem BioAssay.
